Drawing on ChEMBL document CHEMBL1961873, “Compounds: GSK PKIS; Assays: Nanosyn kinase panel” (2012), this text covers inhibition for seven molecules.

The subject of experiment [1] is Proto-oncogene tyrosine-protein kinase receptor Ret (Homo sapiens), P07949 [Y791F]. The conditions noted are these: at 1 µM.
For experiment [2], the target named is Macrophage-stimulating protein receptor (Homo sapiens) (UniProt Q04912). As to conditions: at 0.1 µM.
For experiment [3] the target is unchanged. The conditions noted are these: at 1 µM.
In experiment [4] the target is Proto-oncogene tyrosine-protein kinase ROS (Homo sapiens) (UniProt P08922). The conditions noted are these: at 0.1 µM.
Experiment [5] shares this target. The conditions noted are these: at 1 µM.
Experiment [6] deals with Proto-oncogene tyrosine-protein kinase Src (Homo sapiens) (UniProt P12931). As to conditions: at 0.1 µM.
Sequence of Proto-oncogene tyrosine-protein kinase Src (Homo sapiens) (P12931 2-536 limits assumed): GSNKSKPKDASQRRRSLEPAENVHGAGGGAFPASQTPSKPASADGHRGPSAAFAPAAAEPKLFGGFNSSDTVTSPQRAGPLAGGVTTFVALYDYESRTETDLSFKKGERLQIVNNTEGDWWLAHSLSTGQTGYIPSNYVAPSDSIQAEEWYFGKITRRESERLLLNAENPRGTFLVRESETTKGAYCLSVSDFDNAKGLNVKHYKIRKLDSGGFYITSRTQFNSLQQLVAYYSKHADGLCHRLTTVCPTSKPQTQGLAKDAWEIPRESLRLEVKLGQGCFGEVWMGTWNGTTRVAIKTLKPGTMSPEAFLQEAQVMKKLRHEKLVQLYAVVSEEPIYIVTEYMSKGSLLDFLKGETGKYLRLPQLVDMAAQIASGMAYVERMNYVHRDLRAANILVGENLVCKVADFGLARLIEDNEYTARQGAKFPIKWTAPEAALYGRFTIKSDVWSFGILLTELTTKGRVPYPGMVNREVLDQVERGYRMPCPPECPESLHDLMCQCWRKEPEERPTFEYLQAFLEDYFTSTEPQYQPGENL
Experiment [7] has the same target. The conditions noted are these: at 1 µM.
Experiment [8] deals with Tyrosine-protein kinase Srms (Homo sapiens) (UniProt Q9H3Y6). As to conditions: at 0.1 µM.
Sequence of Tyrosine-protein kinase Srms (Homo sapiens) (Q9H3Y6 whole entry): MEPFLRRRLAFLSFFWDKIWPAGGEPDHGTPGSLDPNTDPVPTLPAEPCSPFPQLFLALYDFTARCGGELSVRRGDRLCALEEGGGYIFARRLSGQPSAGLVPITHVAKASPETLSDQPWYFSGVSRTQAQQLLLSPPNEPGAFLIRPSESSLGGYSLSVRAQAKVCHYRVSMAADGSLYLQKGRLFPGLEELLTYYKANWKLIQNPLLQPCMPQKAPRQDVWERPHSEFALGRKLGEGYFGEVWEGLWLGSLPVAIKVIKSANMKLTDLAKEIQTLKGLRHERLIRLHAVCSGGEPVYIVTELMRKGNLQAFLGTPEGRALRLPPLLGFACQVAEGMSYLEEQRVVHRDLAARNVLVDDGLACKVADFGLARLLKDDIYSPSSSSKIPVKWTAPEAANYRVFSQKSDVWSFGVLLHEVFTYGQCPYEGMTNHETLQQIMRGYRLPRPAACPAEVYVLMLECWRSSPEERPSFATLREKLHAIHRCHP
Experiment [9] shares this target. As to conditions: at 1 µM.
Experiment [10] deals with Tyrosine-protein kinase SYK (Homo sapiens) (UniProt P43405). As to conditions: at 0.1 µM.
Experiment [11] shares this target. The conditions noted are these: at 1 µM.
For experiment [12], the target named is T1, Tyrosine-protein kinase Tec (Homo sapiens) (UniProt P42680).
T1 sequence (whole entry): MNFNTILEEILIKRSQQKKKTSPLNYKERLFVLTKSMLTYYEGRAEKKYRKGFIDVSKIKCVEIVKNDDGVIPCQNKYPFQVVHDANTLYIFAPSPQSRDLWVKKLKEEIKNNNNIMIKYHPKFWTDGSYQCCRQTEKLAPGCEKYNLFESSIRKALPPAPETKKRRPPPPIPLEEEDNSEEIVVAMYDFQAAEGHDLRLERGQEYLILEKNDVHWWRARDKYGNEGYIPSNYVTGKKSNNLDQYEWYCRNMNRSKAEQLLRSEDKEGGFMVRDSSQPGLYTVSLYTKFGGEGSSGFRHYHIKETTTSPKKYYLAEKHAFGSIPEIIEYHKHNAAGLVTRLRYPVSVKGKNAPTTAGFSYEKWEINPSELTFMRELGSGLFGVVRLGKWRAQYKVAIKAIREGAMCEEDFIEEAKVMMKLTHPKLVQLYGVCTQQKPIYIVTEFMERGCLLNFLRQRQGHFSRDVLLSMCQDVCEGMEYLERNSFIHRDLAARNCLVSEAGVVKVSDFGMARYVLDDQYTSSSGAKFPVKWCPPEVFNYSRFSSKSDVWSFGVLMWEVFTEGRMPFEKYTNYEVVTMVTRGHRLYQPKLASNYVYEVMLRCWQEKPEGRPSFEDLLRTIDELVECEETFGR
The conditions noted are these: at 0.1 µM.

Experiment [13] addresses T1, Tyrosine-protein kinase Tec (Homo sapiens). As to conditions: at 1 µM.
In experiment [14] the target is Angiopoietin-1 receptor (Homo sapiens) (UniProt Q02763). As to conditions: at 0.1 µM.
For experiment [15] the target is unchanged. The conditions noted are these: at 1 µM.
Experiment [16] concerns the target T2, Non-receptor tyrosine-protein kinase TNK1 (Homo sapiens) (UniProt Q13470).
T2 sequence (whole entry): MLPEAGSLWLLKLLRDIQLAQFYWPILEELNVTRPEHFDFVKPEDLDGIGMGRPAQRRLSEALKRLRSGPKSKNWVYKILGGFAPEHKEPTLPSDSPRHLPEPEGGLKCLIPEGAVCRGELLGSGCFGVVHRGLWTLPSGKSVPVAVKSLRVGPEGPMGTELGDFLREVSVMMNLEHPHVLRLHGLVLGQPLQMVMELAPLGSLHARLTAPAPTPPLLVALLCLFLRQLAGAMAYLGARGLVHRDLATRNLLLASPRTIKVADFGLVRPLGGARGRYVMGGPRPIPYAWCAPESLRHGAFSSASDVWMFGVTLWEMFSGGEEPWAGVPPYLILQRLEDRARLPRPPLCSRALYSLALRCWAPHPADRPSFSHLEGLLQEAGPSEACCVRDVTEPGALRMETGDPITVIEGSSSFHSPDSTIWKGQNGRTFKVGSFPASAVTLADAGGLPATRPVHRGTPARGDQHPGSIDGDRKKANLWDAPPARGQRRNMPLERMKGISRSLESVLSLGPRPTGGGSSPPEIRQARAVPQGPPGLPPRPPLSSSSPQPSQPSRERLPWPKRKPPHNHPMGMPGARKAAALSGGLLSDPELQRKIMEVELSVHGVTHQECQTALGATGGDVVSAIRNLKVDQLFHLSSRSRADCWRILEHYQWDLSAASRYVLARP
The conditions noted are these: at 0.1 µM.

In experiment [17] the target is T2, Non-receptor tyrosine-protein kinase TNK1 (Homo sapiens). As to conditions: at 1 µM.
The target of experiment [18] is Activated CDC42 kinase 1 (Homo sapiens) (UniProt Q07912). The conditions noted are these: at 0.1 µM.
For experiment [19] the target is unchanged. As to conditions: at 1 µM.
Experiment [20] has as its target High affinity nerve growth factor receptor (Homo sapiens) (UniProt P04629). As to conditions: at 0.1 µM.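 Further: each value is a mean of replicate percent inhibition readings against TRKA kinase.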

Sequence of Macrophage-stimulating protein receptor (Homo sapiens) (Q04912 25-304 limits assumed): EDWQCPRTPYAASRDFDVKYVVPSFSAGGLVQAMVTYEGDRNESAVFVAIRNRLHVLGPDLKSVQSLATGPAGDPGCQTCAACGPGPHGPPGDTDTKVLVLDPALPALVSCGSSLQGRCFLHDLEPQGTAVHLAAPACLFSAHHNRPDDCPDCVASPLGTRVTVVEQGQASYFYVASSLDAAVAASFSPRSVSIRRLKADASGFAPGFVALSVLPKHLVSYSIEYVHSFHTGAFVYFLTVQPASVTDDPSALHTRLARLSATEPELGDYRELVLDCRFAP
Sequence of Macrophage-stimulating protein receptor (Homo sapiens) (Q04912 310-1400 limits assumed): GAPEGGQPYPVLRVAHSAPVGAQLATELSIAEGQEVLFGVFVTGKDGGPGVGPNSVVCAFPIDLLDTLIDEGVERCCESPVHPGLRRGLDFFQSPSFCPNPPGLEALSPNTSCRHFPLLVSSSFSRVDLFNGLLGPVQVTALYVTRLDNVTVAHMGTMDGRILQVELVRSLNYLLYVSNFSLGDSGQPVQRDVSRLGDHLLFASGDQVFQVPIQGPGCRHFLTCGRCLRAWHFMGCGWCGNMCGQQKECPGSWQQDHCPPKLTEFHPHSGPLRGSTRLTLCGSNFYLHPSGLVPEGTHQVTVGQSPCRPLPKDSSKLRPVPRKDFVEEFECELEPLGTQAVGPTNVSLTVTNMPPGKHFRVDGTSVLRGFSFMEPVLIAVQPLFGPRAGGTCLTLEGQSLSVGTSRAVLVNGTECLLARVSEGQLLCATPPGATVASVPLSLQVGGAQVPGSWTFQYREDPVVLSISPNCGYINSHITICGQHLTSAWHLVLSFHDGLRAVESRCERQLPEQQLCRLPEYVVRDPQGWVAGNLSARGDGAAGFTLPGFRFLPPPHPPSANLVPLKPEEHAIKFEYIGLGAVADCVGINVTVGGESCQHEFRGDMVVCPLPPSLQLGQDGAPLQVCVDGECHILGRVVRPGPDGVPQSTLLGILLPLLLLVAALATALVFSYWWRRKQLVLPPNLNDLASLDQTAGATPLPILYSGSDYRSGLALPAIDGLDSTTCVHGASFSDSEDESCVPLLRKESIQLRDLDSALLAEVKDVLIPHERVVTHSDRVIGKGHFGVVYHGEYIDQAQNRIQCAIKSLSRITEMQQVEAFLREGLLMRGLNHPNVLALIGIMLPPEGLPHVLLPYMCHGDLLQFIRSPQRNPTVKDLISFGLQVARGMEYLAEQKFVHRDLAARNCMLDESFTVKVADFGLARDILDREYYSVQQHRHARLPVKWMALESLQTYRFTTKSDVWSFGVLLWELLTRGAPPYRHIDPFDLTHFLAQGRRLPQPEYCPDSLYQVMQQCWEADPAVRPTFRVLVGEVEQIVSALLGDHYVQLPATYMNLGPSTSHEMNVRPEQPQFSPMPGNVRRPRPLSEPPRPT
Sequence of Proto-oncogene tyrosine-protein kinase receptor Ret (Homo sapiens), P07949 [Y791F] (P07949 whole entry Y791F): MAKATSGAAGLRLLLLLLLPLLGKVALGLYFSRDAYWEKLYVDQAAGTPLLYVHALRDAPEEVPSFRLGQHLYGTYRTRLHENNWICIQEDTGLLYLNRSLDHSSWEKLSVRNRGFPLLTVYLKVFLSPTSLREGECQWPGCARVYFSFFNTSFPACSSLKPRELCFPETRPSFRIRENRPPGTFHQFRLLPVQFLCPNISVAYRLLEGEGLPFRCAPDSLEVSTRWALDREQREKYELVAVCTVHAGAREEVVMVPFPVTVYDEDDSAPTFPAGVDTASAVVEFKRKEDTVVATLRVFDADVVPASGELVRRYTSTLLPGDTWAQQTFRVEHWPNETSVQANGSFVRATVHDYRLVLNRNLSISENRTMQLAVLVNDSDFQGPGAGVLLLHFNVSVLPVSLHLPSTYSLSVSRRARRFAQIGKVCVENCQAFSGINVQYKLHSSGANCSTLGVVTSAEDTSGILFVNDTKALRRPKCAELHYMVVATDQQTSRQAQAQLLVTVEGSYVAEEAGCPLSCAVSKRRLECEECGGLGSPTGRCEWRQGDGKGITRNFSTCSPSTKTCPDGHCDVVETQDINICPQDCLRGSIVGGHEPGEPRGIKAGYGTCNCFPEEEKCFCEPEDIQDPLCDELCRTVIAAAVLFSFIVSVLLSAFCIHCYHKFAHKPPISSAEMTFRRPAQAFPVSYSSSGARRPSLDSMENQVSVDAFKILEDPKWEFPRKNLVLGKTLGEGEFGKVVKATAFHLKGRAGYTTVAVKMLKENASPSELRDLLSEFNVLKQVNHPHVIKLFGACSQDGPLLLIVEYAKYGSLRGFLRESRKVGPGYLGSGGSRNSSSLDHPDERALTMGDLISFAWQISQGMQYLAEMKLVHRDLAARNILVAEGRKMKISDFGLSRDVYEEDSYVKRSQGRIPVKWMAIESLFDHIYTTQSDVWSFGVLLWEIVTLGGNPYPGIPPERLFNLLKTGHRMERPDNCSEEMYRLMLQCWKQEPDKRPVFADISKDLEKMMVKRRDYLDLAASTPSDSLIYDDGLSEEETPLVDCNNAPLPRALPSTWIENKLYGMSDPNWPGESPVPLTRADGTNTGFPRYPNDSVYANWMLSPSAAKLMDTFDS
Sequence of High affinity nerve growth factor receptor (Homo sapiens) (P04629 33-796 limits assumed): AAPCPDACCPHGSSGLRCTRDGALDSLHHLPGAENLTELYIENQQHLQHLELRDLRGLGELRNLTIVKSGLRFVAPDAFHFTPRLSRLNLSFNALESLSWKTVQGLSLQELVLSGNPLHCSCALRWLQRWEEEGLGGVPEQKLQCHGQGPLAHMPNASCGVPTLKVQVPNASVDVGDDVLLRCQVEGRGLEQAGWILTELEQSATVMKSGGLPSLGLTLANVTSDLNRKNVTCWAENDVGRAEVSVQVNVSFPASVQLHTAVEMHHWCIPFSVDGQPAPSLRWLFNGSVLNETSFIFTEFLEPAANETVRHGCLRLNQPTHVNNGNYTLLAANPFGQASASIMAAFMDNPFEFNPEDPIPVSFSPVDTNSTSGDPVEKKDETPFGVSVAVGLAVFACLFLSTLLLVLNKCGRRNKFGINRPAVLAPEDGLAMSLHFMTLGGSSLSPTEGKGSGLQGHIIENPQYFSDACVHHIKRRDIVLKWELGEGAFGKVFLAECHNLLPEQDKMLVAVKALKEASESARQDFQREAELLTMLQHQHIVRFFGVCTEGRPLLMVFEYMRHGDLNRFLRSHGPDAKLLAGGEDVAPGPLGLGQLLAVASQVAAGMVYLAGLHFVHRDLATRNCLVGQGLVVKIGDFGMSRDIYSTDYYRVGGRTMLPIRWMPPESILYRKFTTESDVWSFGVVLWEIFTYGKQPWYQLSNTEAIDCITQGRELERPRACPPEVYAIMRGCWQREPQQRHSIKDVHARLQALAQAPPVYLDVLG

As for `O=C(Nc1n[nH]c2nc(-c3ccc(O)cc3)c(Br)cc12)C1CC1`, the inhibition – broadly, the relative decrease from the control value, in per cent – in experiment [1] was 36.3%; in [2] it was 2.95%; in [3] it was 6.19%; in [4], 5.89%; in experiment [5], 11.1%; in experiment [6], -2.92%. In addition, the inhibition was 20.3% in [7]; 2.23% in experiment [8]; 17% in experiment [9]; -6.1% in experiment [10]; 0.18% in experiment [11]; 6.51% in [12]. The inhibition in experiment [13] turned out to be 14.4%; in [14] it was 5.98%; in experiment [15], 26.2%; in experiment [16], 4.45%; in experiment [17] it was 20.4%; in experiment [18] it was 1.69%. Also, the inhibition was 3.9% in experiment [19] and 4.06% in experiment [20].

For the molecule `O=C(Nc1n[nH]c2cc(-c3ccccc3)ccc12)C1CC1`, the inhibition in experiment [1] is 10.6%; in experiment [2] it was 3.18%; in [3] it was 5.31%; in [4] it was 6.26%; in experiment [5], 7.64%; in [6] it was 0.33%. In addition, the inhibition is 10.7% in experiment [7]; -0.84% in experiment [8]; 3.11% in experiment [9]; -3.33% in experiment [10]; 1.22% in experiment [11]; 7.27% in experiment [12]. Also, the inhibition amounted to 16.4% in [13]; 1.86% in [14]; 3.48% in [15]; 3.15% in experiment [16]; 7.79% in [17]; 0.74% in experiment [18]. The inhibition in [19] amounted to 3.97%; in experiment [20], 2.59%.

With `Cc1ccc(NC(=O)c2ccoc2)cc1-c1ccc(C(=O)NCC2CC2)cc1`, the inhibition in experiment [1] is 4.03%; in experiment [2], -2.83%; in [3], -3.5%; in experiment [4], 0.21%; in [5] it was -0.03%; in experiment [6], 5.81%. Besides, the inhibition in [7] was 4.32%; in experiment [8], -1.74%; in experiment [9] it was -2.77%; in experiment [10], -1.35%; in experiment [11] it was -2.99%; in [12], 0.28%. Further, the inhibition in experiment [13] worked out at 3.18%; in experiment [14] it was 1.56%; in experiment [15], 3.38%; in experiment [16], 0.21%; in experiment [17], 5.38%; in experiment [18], 0.62%. For the same molecule, the inhibition in experiment [19] was 0.64%; in experiment [20], 2.04%.

As for `COc1cc(N2CCN(C(C)C)CC2)ccc1Nc1nc(Nc2ccc(F)cc2C(=O)NC[C@@H](O)CO)c2cc[nH]c2n1`, the inhibition came to 13.9% in [1]; 7.42% in experiment [2]; 2.76% in experiment [3]; 17.8% in [4]; 60% in experiment [5]; 3.75% in experiment [6]. Besides, the inhibition was 9.14% in experiment [7]; -2.12% in experiment [8]; -0.49% in experiment [9]; -1.02% in [10]; -2.57% in experiment [11]; 1.33% in experiment [12]. In addition, the inhibition was determined as 1.93% in experiment [13]; 2.59% in experiment [14]; 6.08% in experiment [15]; 14.7% in experiment [16]; 60.5% in experiment [17]; 3.26% in experiment [18]. For the same molecule, the inhibition in experiment [19] amounted to 9.35%; in [20], 3.81%.

As for `O=C(NCC1CC1)c1ccc(-c2cccc(C(=O)NC3CC3)c2)cc1`, the inhibition in [1] is 24.5%; in experiment [2], 4.01%; in experiment [3], 0%; in experiment [4], 3.69%; in [5], 6.33%; in experiment [6], 2.23%. In addition, the inhibition was 7.22% in experiment [7]; -2.13% in experiment [8]; -0.43% in experiment [9]; -0.53% in experiment [10]; -1.45% in experiment [11]; 2.57% in experiment [12]. Besides, the inhibition was 6.01% in experiment [13]; 2.21% in experiment [14]; 6.47% in experiment [15]; 1.89% in experiment [16]; -2.48% in [17]; 0.86% in experiment [18]. Besides, the results for the inhibition in [19] and in [20] were 1.39% and 4.07%, respectively.

As for `O=C(Nc1ccc(Oc2ccc3[nH]c(NC(=O)c4ccccc4)nc3c2)cc1)Nc1cc(C(F)(F)F)ccc1F`, the inhibition was 87% in [1]; 0.56% in experiment [2]; 5.31% in [3]; 4.24% in experiment [4]; 11.4% in experiment [5]; 4.33% in [6]. Besides, the inhibition in experiment [7] is 11.2%; in [8], 1.78%; in [9], 4.56%; in experiment [10], -1%; in [11], -0.11%; in [12] it was 4.86%. The inhibition was determined as 8.67% in experiment [13]; 9.81% in experiment [14]; 60.5% in [15]; 4.53% in experiment [16]; 40% in experiment [17]; 0.59% in experiment [18]. Also, the inhibition came out at 4.59% in experiment [19] and 5.99% in [20].

For `O=C1NC(=O)C(c2cccc(Cl)c2)=C1Nc1ccc(Cl)c(C(=O)O)c1`, the inhibition in [1] was 13.8%; in [2] it was 5.57%; in [3], 1.47%; in experiment [4], 2%; in experiment [5], 0.59%; in experiment [6] it was 8.46%. In addition, the inhibition in [7] is 8.07%; in experiment [8], 0.43%; in [9], 0.54%; in experiment [10], 1.85%; in experiment [11], -0.32%; in [12], 3.38%. Besides, the inhibition was 2.84% in [13]; 1.75% in experiment [14]; 4.22% in [15]; 0.16% in [16]; 11% in experiment [17]; 0.78% in experiment [18]. Further, the inhibition in [19] is 0.5%; in [20], 0.94%.
